Test results: PubChem BioAssay (Tox21)
Inconclusive results are not listed. The source made the active and inactive calls. Unless noted, calls come from the whole dose curve; as a rule, active = well fitted curve in the direction sought with a large enough effect in the repeat runs; inconclusive = weak or mixed curves; inactive = no such curve, though single readings can be large; an effect the other way counts as inactive or inconclusive.

Columns and labels:
[1] = qHTS assay to identify small molecule agonists of the vitamin D receptor (VDR) signaling pathway - cell viability counter screen (AID 743224); note: % is set by controls: 0 for no effect and ±100 for the full control effect; nearly all actives have a fitted effect of over 50% in size
In short: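 Here cell health was gauged by luminescent ATP detection (CellTiter-Glo, 30 min RT) in VDR-bla cells that had been incubated with test compounds for 16 h at 37C and 5% CO2.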

[2] = qHTS assay to identify small molecule antagonists of the vitamin D receptor (VDR) signaling pathway - cell viability counter screen (AID 743225); note: % is set by controls: 0 for no effect and ±100 for the full control effect; nearly all actives have a fitted effect of over 50% in size
In short: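 Compounds were pinned onto VDR-bla HEK 293T cells together with 1-alpha,25-dihydroxyvitamin D3 at 3 nM final. After 16 h at 37C and 5% CO2 plus the reporter readout, cell viability was measured by CellTiter-Glo luminescence (30 min, room temperature).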

[3] = qHTS assay to identify small molecule agonists of the NFkB signaling pathway (AID 1159509; active = well fitted curve in the direction sought with a large enough effect in the signal ratio in the repeat runs, not every such curve was filed as active; the % refers to the signal ratio; note: % is set by controls: 0 for no effect and ±100 for the full control effect)
In short: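 NFkB-bla ME-180 cells with a beta-lactamase reporter under an NF-kB response element were plated overnight, treated with compounds in DMSO for 5 hr at 37 C, then loaded with FRET substrate for 1.5 hr at room temperature.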

[4] = qHTS assay to identify small molecule agonists of the NFkB signaling pathway - cell viability counter screen (AID 1159515; calls by dose curve; note: % is set by controls: 0 for no effect and ±100 for the full control effect; nearly all actives have a fitted effect of over 55% in size)
In short: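 5 hr compound treatment of NFkB-bla ME-180 cells (2,000/well, seeded overnight beforehand), followed by reporter substrate for 1.5 hr. CellTiter-Glo added afterward; luminescence after 30 min RT.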

[5] = qHTS assay to identify small molecule agonists of the endoplasmic reticulum stress response signaling pathway (AID 1159516; active = well fitted activation curve with a large enough effect in the signal ratio in the repeat runs, not every such curve was filed as active; the % refers to the signal ratio; note: % is set by controls: 0 for no effect and ±100 for the full control effect)
In short: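 Reporter HeLa cells (ESRE-beta-lactamase) underwent 5 hr compound incubation at 37 C and 5% CO2 in quantitative HTS format. Detection followed 2 hr of FRET substrate loading at room temperature.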

[6] = qHTS assay to identify small molecule agonists of the endoplasmic reticulum stress response signaling pathway - cell viability counter screen (AID 1159517; calls by dose curve;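 note: HeLa cells carrying an ER stress response element beta-lactamase reporter; % is set by controls: 0 for no effect and ±100 for the full control effect; nearly all actives have a fitted effect of over 50% in size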)
In short: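 Luminescence readout: CellTiter-Glo, 30 min RT, same wells as the ESRE-bla reporter read. HeLa ESRE-bla, 1,500 cells/well, o/n 37 C; cpd 5 hr 37 C/5% CO2.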

[7] = qHTS assay to identify small molecule antagonists of the retinoid-related orphan receptor gamma (ROR-gamma) signaling pathway - cell viability counter screen (AID 1159520); note: % is set by controls: 0 for no effect and ±100 for the full control effect; nearly all actives have a fitted effect of over 50% in size
In short: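 Tet-on ROR gamma CHO cells (1,000/well) were plated 4 hr, given compounds in DMSO for 2 hr at 37 C, then induced with 1 uM final doxycycline for 16 hr. Viability was read as ATP by CellTiter-Glo luminescence after 30 min.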

[8] = molecular target: Nuclear receptor ROR-gamma (Homo sapiens) (UniProt P51449); experiment: qHTS assay to identify small molecule antagonists of the retinoid-related orphan receptor gamma (ROR-gamma) signaling pathway (AID 1159521)
In short: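 Test compounds were applied to Tet-on RORγ CHO cells 2 h ahead of doxycycline hyclate (1 uM final). Luciferase reporter activity was quantified by luminescence after 16 h at 37 C and 5% CO2.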

[9] = qHTS assay to identify small molecule agonists of the AP-1 signaling pathway - cell viability counter screen (AID 1159525; calls by dose curve; note: nearly all actives have a fitted effect of over 55% in size)
In short: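 ME-180 AP-1-bla, 2500 cells/well, Opti-MEM + 0.5% dialyzed FBS; overnight 37 °C; cpd 15-pt titration, 5 h 37 °C; CellTiter-Glo 30 min RT; luminescence read; normalised to TOAB and DMSO controls.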

[10] = qHTS assay to identify small molecule agonists of the AP-1 signaling pathway (AID 1159526; calls by dose curve; note: % is set by controls: 0 for no effect and ±100 for the full control effect)
[11] = molecular target: Retinoic acid receptor RXR-alpha (Homo sapiens) (UniProt P19793); experiment: qHTS assay to identify small molecule agonists of the RXR signaling pathway (AID 1159527; calls by dose curve; note: % is set by controls: 0 for no effect and ±100 for the full control effect; nearly all actives have a fitted effect of over 35% in size)
In short: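 Using 9-cis retinoic acid as the reference agonist, chemicals were tested in HEK 293T cells […] for 16 hr; substrate loading lasted 2 hr at room temperature.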

[12] = qHTS assay to identify small molecule agonists of the RXR signaling pathway - cell viability counter screen (AID 1159529)
In short: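 Compounds dissolved in DMSO were pinned onto HEK 293T cells carrying a beta-lactamase reporter under RXR-alpha control and incubated 16 hr. Cytotoxicity was then quantified by CellTiter-Glo luminescence.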

[13] = qHTS assay to identify small molecule antagonists of the retinoid acid receptor (RAR) signaling pathway - cell viability counter screen (AID 1159551); note: % is set by controls: 0 for no effect and ±100 for the full control effect; nearly all actives have a fitted effect of over 35% in size
In short: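 Seed C3RL4 cells; next day add compound, then retinol to 1 uM final; incubate 6 h at 37 C; add CellTiter-Glo; read luminescence after 30 min at RT.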

[14] = qHTS assay to identify small molecule antagonists of the retinoic acid receptor (RAR) signaling pathway (AID 1159552)
In short: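 Test chemicals and DMSO controls were pin-transferred onto C3RL4 cells a day after seeding; retinol (1 uM final) followed at once. Luminescent reporter output was quantified after 6 hr of co-incubation and 30 min with detection reagent.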

[15] = qHTS assay to identify small molecule agonists of the retinoic acid receptor (RAR) signaling pathway (AID 1159553); details: C3RL4 RARE luciferase reporter, agonist, 6 h; activation: at 73.3 µM (top of the series); note: % is set by controls: 0 for no effect and ±100 for the full control effect
In short: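 Activation of retinol signaling was monitored via a RARE luciferase reporter in C3RL4 cells. After 6 hr compound treatment at 37 C, detection reagent was added for 30 min at room temperature before luminescence reading.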

[16] = qHTS assay to identify small molecule antagonists of the estrogen related receptor (ERR) signaling pathway from Tox21 library - cell viability counter screen (AID 1224834); note: % is set by controls: 0 for no effect and ±100 for the full control effect; nearly all actives have a fitted effect of over 30% in size
In short: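 CellTiter-Fluor fluorescence measured; ERR cells; 17.5 h compound incubation at 37 C; 30 min reagent step.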

[17] = molecular target: Luciferin 4-monooxygenase (Photinus pyralis) (UniProt P08659); experiment: qHTS assay to identify small molecule inhibitors of firefly luciferase (AID 1224835); note: % is set by controls: 0 for no effect and ±100 for the full control effect; nearly all actives have a fitted effect of over 25% in size
In short: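 Quantitative HTS format; KM concentrations of both substrates. Purified P. pyralis FLuc activity quantified from luminescence images.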

[18] = qHTS assay to identify small molecule antagonists of the constitutive androstane receptor (CAR) signaling pathway - cell viability counter screen (AID 1224837); note: % is set by controls: 0 for no effect and ±100 for the full control effect; nearly all actives have a fitted effect of over 45% in size
In short: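 Using CellTiter-Fluor, viability is scored in HepG2 cells stably carrying hCAR and a 2.2kb CYP2B6 reporter after 23 hr compound exposure across 15 concentrations, with CITCO present at 50 nM.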

[19] = qHTS assay to identify small molecule agonists of the constitutive androstane receptor (CAR) signaling pathway - cell viability counter screen (AID 1224836); note: % is set by controls: 0 for no effect and ±100 for the full control effect; nearly all actives have a fitted effect of over 45% in size
In short: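 23 h treatment, 37 C, 5% CO2. Cell line: HepG2 stably expressing hCAR with a CYP2B6-2.2kb construct. Co-treatment: PK11195, 0.75 uM final. Read-out: CellTiter-Fluor fluorescence intensity.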

[20] = molecular target: Nuclear receptor subfamily 1 group I member 3 (Homo sapiens) (UniProt Q14994); experiment: qHTS assay to identify small molecule antagonists of the constitutive androstane receptor (CAR) signaling pathway (AID 1224838);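 note: HepG2 cells stably expressing hCAR with CYP2B6 luciferase reporter stimulated by CITCO; % is set by controls: 0 for no effect and ±100 for the full control effect; nearly all actives have a fitted effect of over 40% in size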
In short: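 Reporter luminescence was quantified after 24 h exposure of hCAR/CYP2B6-2.2kb double-stable HepG2 cells to compounds at 15 concentrations in the presence of 50 nM CITCO final.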

Retinoic acid receptor RXR-alpha (Homo sapiens), sequence (P19793 whole entry, looked up): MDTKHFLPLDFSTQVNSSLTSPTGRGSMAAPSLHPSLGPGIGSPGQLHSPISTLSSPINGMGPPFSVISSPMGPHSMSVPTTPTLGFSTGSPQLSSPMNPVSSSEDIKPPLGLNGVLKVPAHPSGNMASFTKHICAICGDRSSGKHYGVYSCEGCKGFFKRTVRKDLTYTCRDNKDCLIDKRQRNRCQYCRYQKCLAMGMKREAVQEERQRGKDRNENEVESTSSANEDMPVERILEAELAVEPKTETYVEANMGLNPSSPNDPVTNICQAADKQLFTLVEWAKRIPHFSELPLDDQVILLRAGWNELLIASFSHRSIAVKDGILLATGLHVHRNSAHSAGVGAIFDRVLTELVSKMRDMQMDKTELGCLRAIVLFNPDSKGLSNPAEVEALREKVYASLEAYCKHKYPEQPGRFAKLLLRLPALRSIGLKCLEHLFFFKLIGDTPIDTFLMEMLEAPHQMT
Luciferin 4-monooxygenase (Photinus pyralis), sequence (P08659 whole entry, looked up): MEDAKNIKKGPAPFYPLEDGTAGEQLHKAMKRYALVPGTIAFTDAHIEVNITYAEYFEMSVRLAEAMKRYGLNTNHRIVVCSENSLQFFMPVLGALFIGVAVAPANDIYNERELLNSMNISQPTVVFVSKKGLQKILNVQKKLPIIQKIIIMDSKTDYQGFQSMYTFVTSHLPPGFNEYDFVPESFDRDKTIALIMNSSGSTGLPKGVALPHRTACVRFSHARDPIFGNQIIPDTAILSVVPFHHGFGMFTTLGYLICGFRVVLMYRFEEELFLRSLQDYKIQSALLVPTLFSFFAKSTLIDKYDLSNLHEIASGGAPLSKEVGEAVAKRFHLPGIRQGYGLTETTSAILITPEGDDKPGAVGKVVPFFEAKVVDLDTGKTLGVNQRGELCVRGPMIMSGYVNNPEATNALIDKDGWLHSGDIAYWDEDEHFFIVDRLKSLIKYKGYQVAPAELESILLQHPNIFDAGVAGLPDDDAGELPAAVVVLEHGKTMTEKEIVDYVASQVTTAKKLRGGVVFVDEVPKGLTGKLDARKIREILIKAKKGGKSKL
Nuclear receptor subfamily 1 group I member 3 (Homo sapiens), sequence (Q14994 whole entry, looked up): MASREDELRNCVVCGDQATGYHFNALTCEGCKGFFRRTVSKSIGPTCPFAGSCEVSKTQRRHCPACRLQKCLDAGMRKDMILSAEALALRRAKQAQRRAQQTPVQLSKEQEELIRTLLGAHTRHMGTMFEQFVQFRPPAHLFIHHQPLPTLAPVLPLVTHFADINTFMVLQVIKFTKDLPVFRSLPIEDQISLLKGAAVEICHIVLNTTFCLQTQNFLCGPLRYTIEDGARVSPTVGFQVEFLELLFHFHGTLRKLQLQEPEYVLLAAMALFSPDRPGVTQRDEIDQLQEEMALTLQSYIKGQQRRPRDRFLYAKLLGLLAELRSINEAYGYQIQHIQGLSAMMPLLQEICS

CO/N=C(/C(=O)N[C@@H]1C(=O)N2C(C(=O)O)=C(Cn3nnc(C)n3)CS[C@H]12)c1csc(N)n1
inactive: outcome [1] | outcome [2] | outcome [3] | outcome [4] | outcome [5] | outcome [6] | outcome [7] | outcome [8] | outcome [9] | outcome [10] | Potency [11] | outcome [12] | outcome [13] | Potency [14] | Potency [15] | Potency [16] | Potency [17] | Potency [18]

Cc1ccc(S(=O)(=O)NC(=O)NC2CCCCCCC2)cc1
inactive: outcome [1] | outcome [2] | outcome [3] | outcome [4] | outcome [5] | outcome [6] | outcome [7] | outcome [8] | outcome [9] | outcome [10] | Potency [11] | outcome [12] | outcome [13] | Potency [14] | Potency [15] | Potency [16] | Potency [17] | outcome [19]

CCOC(=O)OCC/C(SC(=O)OCC)=C(\C)N(C=O)Cc1cnc(C)nc1N
inactive: outcome [1] | outcome [3] | outcome [4] | outcome [5] | outcome [6] | outcome [7] | outcome [8] | outcome [9] | outcome [10] | Potency [11] | outcome [12] | outcome [13] | Potency [14] | Potency [15] | Potency [17] | outcome [19] | Potency [18]

Nc1ccc(/C=C/c2ccc(N)cc2S(=O)(=O)O)c(S(=O)(=O)O)c1
inactive: activity change, negative = cytotoxicity [1] 8.54% [at 0.55 µM] | viability change, negative = cytotoxic [2] 9.91% [at 0.628 µM] | activation [3] 0.561% [at 0.628 µM] | activity, negative = cytotoxic [4] 1.66% [at 0.628 µM] | activation [5] 0% [at 0.628 µM] | activity change, negative = cytotoxicity [6] 9.94% [at 0.628 µM] | activity, negative = cytotoxicity [7] -1.32% [at 0.349 µM] | activity change, negative = inhibition [8] 35.7% [at 0.35 µM] | viability change, negative = cytotoxic [9] 6.31% [at 0.29 µM] | activation [10] -7.74% [at 0.29 µM] | activation [11] 6.35% [at 0.29 µM] | activity change, negative = cytotoxicity [12] 1.24% [at 0.29 µM] | activity change, negative = cytotoxicity [13] 2.39% [at 0.349 µM] | activity, negative = inhibition [14] 3.51% [at 0.349 µM] | activation [15] -0.705% [at 0.756 µM] | viability change, negative = cytotoxic [16] 2.37% [at 0.349 µM] | activity change, negative = inhibition [17] 0.257% [at 0.435 µM] | activity change, negative = cytotoxicity [18] 10.1% [at 0.349 µM] | activity, negative = inhibition [20] -20.1% [at 0.349 µM]

Nc1c(NC/C=C\COc2cc(CN3CCCCC3)ccn2)c(=O)c1=O
inactive: outcome [1] | outcome [2] | outcome [3] | outcome [4] | outcome [5] | outcome [6] | activity, negative = cytotoxicity [7] 0% [at 19 µM] | activity change, negative = inhibition [8] -0.0898% [at 19 µM] | viability change, negative = cytotoxic [9] -1.48% [at 15.8 µM] | activation [10] -3.62% [at 15.8 µM] | activation [11] 10.6% [at 15.8 µM] | activity change, negative = cytotoxicity [12] 0.401% [at 15.8 µM] | activity change, negative = cytotoxicity [13] 3.28% [at 19 µM] | activity, negative = inhibition [14] -5.94% [at 19 µM] | Potency [15] | viability change, negative = cytotoxic [16] -12.4% [at 19 µM] | activity change, negative = inhibition [17] 10.6% [at 23.6 µM] | activity, negative = inhibition [20] 4.07% [at 19 µM]

CCCCCCCCCCCCCC(=O)OC
inactive: outcome [1] | outcome [2] | outcome [3] | outcome [4] | outcome [5] | outcome [6] | outcome [7] | outcome [8] | outcome [9] | outcome [10] | Potency [11] | outcome [12] | outcome [13] | Potency [14] | Potency [15] | Potency [16] | Potency [17] | outcome [19]

O=P(O)(O)OCC(O)CO (stereo unspecified)
inactive: outcome [1] | outcome [2] | outcome [3] | outcome [4] | outcome [5] | outcome [6] | outcome [7] | outcome [8] | outcome [9] | outcome [10] | Potency [11] | outcome [12] | outcome [13] | Potency [14] | Potency [15] | Potency [16] | Potency [17] | Potency [18]
